HP1b binding inh: HTS for Inhibitors of HP1-beta Chromodomain Interactions with Methylated Histone Tails | Potency, µM (series often up to 114 µM), inactives show at the highest dose activity change, negative = inhibition, most hits filed as inhibitors | AID 540317, 2011 | Chromobox protein homolog 1 (Homo sapiens), P83916 | AlphaScreen HP1-beta / biotin-H3K9me3 peptide binding | hit rate 0.56% among 390,000; further: potency means the concentration at half of the fitted maximal effect; nearly all actives have a fitted effect of over 70% in size
Target sequence (P83916 whole entry, looked up): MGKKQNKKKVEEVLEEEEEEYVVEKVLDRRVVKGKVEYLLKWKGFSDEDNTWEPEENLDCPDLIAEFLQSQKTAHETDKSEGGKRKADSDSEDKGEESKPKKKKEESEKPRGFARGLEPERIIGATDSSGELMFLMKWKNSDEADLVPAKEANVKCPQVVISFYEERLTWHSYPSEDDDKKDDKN
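Compound inhibition of the preformed complex between 50 nM HP1-beta and 50 nM biotinylated H3K9me3 peptide was read by AlphaScreen. Buffer was PBS pH 7.4 with 0.01% Tween-20. Incubations ran 30 min at room temperature, with 10 ug/mL donor/acceptor beads.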
BAZ2B inh: qHTS Assay for Inhibitors of BAZ2B; Bromodomain adjacent to zinc finger domain protein 2B (Homo sapiens), Q9UIF8; AlphaScreen BAZ2B-H3K14Ac peptide displacement; Potency, µM (top dose mostly 114 µM), inactives show at the top dose activity change, negative = inhibition, most hits filed as inhibitors; hit rate 4.4% among 360,000; AID 504333, 2011; further: potency means the concentration at half of the fitted maximal effect; on the % scale 0 is the no-effect control and ±100 the full control effect; nearly all actives have a fitted effect of over 60% in size
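Complex of BAZ2B and biotin-H3K14Ac (50 nM apiece) forms over 30 min at RT, then faces library compounds up to 110 uM for another 30 min; AlphaScreen beads added, 20 min dark incubation, luminescence read.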
JMJD2A Tudor inh: qHTS Assay for Inhibitors of JMJD2A-Tudor Domain; Lysine-specific demethylase 4A (Homo sapiens), O75164; AlphaScreen JMJD2A-Tudor / H3K4me3 peptide binding; Potency, µM (titrated, usually from 114 µM), for the others: top-dose activity change, negative = inhibition, most hits filed as inhibitors; hit rate 4.4% among 390,000; AID 504339, 2011; further: potency means the concentration at half of the fitted maximal effect; on the % scale 0 is the no-effect control and ±100 the full control effect; nearly all actives have a fitted effect of over 50% in size
L3MBTL1 inh: qHTS Assay for the Inhibitors of L3MBTL1. Lethal(3)malignant brain tumor-like protein 1 (Homo sapiens), Q9Y468. AlphaScreen L3MBTL1–H3K9me1 peptide binding. Potency, µM (highest dose often 57.1 µM), for inactives: top-dose activity, negative = inhibition, most hits filed as inhibitors. hit rate 0.66% among 230,000; further: potency means the concentration at half of the fitted maximal effect; on the % scale 0 is the no-effect control and ±100 the full control effect; nearly all actives have a fitted effect of over 60% in size
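AlphaScreen assay: L3MBTL1 (50 nM final) was preincubated 30 min at room temperature with biotinylated H3(1-15)K9me1 peptide (75 nM final), then 30 min with library compounds; streptavidin donor and nickel chelate acceptor beads (10 ug/mL final) added, 30 min dark.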
JMJD2E inh: qHTS Assay for Inhibitors of Human Jumonji Domain Containing 2E (JMJD2E) | Potency, µM (top dose mostly 57.1 µM), for the others: at the top dose activity change, negative = inhibition, most hits filed as inhibitors | hit rate 1.6% among 230,000 | Lysine-specific demethylase 4E (Homo sapiens), B2RXH2 | JMJD2E catalytic domain, FDH-coupled NADH fluorescence (FDH is formaldehyde dehydrogenase); active means well fitted inhibition curve with a large enough effect, not every such curve was filed as active; inconclusive means small, poorly fitted or top-dose-only effect, or another doubt; inactive means no such curve, though single readings can be large or run the other way;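 further: potency means the concentration at half of the fitted maximal effect; 0% = wells with enzyme and -100% = buffer wells without enzyme; nearly all actives have a fitted effect of over 50% in size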
Target sequence (B2RXH2 1-337 limits assumed): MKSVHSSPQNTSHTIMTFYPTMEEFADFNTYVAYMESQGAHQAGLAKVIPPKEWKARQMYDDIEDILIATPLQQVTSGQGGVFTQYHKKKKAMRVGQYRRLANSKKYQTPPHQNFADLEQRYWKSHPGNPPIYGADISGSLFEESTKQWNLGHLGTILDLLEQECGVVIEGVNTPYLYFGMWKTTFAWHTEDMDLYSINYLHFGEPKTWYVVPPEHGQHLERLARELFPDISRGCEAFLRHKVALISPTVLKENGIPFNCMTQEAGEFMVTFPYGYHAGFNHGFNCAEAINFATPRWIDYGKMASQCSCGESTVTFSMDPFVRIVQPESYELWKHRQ
PI5P4Ka inh: qHTS for Inhibitors of phosphatidylinositol 5-phosphate 4-kinase (PI5P4K). max response, %. hit rate 1.2% among 330,000. AID 652105, 2013. PI5P4Kalpha enzyme, ADP-Glo luminescence, 60 min; active compounds read low; active means max response of -50% or lower; inconclusive means between -30% and -50%; inactive means -30% or higher; further: value at the top dose of about 77 µM; on the % scale 0 is the no-effect control and ±100 the full control effect
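qHTS, 1536-well: enzyme/substrate mix, compound by pin tool, 5 microM ATP final; RT 60 min; ADP-Glo reagents 1 (45 min) then 2 (30 min); luminescence.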
Numbers without * were called inactive; ? = inconclusive; · = no result given; [ ] = remark or other dose. Rows were chosen to be rich in hits. Some 5.7% of all compounds tested hit in one or more screens of this group. Unless noted, the call rests on the fitted dose curve; in most records, active means well fitted inhibition curve with a large enough effect; inconclusive means small, poorly fitted or top-dose-only effect; inactive means no such curve, though single readings can be large or run the other way.

SMILES	HP1b binding inh	BAZ2B inh	JMJD2A Tudor inh	L3MBTL1 inh	JMJD2E inh	PI5P4Ka inh
COc1ccc(/C=C2/SC(=O)NC2=O)cc1	35%	-34%	-10%	2%	-12%	?
O=C(Cn1ccnc1)c1ccc(O)c(O)c1	15%	56µM*	22µM*	?	·	-2
CCS(=O)(=O)c1c(S(=O)(=O)CC)c2cc(C(C)(C)C)ccn2c1C(=O)c1ccc(F)cc1	24%	-7%	-3%	·	·	·
COCCCNC(=O)c1cn(C)c(=O)c2cc(OC)c(OC)cc12	7%	-1%	-12%	-2%	?	·
CCOc1cc(/C=N/N=C2/NC(=O)C(CC(=O)O)S2)ccc1OCc1ccc(Cl)cc1Cl (configuration not stated)	45µM*	28µM*	40µM*	-29%	?	-63*
O=C(C[n+]1ccccc1)N/N=C/c1cc(Br)cc(Br)c1O	27%	10µM*	22µM*	·	·	13
COc1ccc(CCNS(=O)(=O)c2cc(-c3cc(C)no3)ccc2OC)cc1OC	27%	-3%	-7%	·	·	·
O=C(O)c1cc(-c2ccc(/C=N/N3C(=O)C4C5C=CC(CC5)C4C3=O)o2)ccc1Cl (configuration not stated)	22%	-15%	0%	-15%	?	1
CCc1cc(=O)oc2cc(C)c(CN3CCCC3)c(O)c12	-51%	18µM*	20µM*	4µM*	25µM*	·
CCOc1ccc(/C=N/NC(=O)CN2CCCCCCC2)cc1	?	50µM*	20µM*	·	?	-4
CC(=O)/C(N=Nc1ccc2c(c1)OCO2)=C(\C)O	11%	6%	-23%	-2%	1%	-5
CCOc1ccc(NC(=O)c2sc3nc4n(c(=O)c3c2C)CCCC4)cc1	57%	32µM*	?	·	·	·
Cc1ccc(S(=O)(=O)/N=C2\C=C(NS(=O)(=O)c3ccccc3)C(=O)c3ccccc32)c(C)c1	22µM*	·	22µM*	·	·	-10
O=C(Nc1ccc(CN2CCOCC2)cc1)c1cccc(-c2cc3ccccc3oc2=O)c1	15%	79µM*	-25%	7%[11.4 µM]	?	-14
CC(=O)Nc1ccc(/C(C)=N\NC(=O)c2ccc(-c3ccccc3)cc2)cc1	·	-15%	·	-2%	0%	·
CN1CCN(c2ccc(NC(=O)COc3cccc4ccccc34)cc2)CC1	-10%	?	?	·	·	1
O=C(Nc1nc2n(n1)C(c1ccc(Cl)cc1)C=C(c1ccccc1)N2)c1ccco1 (configuration not stated)	21%	-9%	-15%	·	·	·
Cc1ccc(N=Nc2c(N)n[nH]c2N)cc1	-2%	?	?	·	·	2
O=c1cc(NS(=O)(=O)c2ccccc2)nc(SCc2ccc(Cl)cc2)[nH]1	35%	79µM*	-21%	-11%	2%	21
Cn1cccc1/C=N/n1cnnc1	22%	79µM*	-27%	·	4%	-1
COc1cc(NC(=O)c2cc(Cl)c(OC)c(Cl)c2)ccc1NC(=O)c1cc2ccccc2o1	14%	3%	-19%	·	·	·
CCC(=O)NC(c1ccc(OC)cc1)c1cc(Cl)c2cccnc2c1O (configuration not stated)	46%	-5%	-15%	4%	-2%	-5
